HT1080-NT tox: kills 2HG-producing HT-1080-NT fibrosarcoma cells. HT-1080-NT fibrosarcoma viability, CellTiter-Glo ATP luminescence, 48 h. Potency, µM (series often up to 46.1 µM), actives largely listed as cytotoxic. actives 1.6% (n = 360,000);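 further: NT is the 2HG producing partner of a matched IDH1 knockdown line; nearly all actives have a fitted effect of over 55% in size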
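HT-1080-NT fibrosarcoma cells (2HG-overproducing), 750 cells/well in RPMI with 5% FBS, dosed after 2 h and incubated 48 h at 37C. CellTiter-Glo luminescence normalized to DMSO and no-cell wells; concentration-response curves fitted and classed.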
HT1080 IDH1KD tx: kills HT-1080 cells with IDH1 knockdown; HT-1080 IDH1 knockdown viability, ATP luminescence, 48 h; Potency, µM (doses to about 46.1 µM), hits mostly cytotoxic; actives 2% (n = 360,000); AID 686971
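Viability of IDH1-knockdown HT-1080 fibrosarcoma cells was assessed by CellTiter-Glo after 48 h at 37 °C with titrated compound; concentration-effect curves were classified by fit quality and response size.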
SW480 rerep: inducers of DNA re-replication in SW480 colon cancer cells. Potency, µM (series often up to 46.1 µM), actives largely listed as activators. SW480 DNA re-replication, Hoechst DNA content imaging, 48 h. actives 1.8% (n = 340,000); further: nearly all actives have a fitted effect of over 55% in size
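Cells (250 per well) received 23 nL compound or DMSO by pin tool and were kept 48 hr at 37 C, 5% CO2. Nuclei were then stained with Hoechst for 40 min and scanned for DNA content.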
KB-V1 cytotox: kills drug-selected multidrug resistant KB-V1 cells; KB-V1 MDR cells viability, CellTiter-Glo, 72 h; actives 3.4% (n = 400,000); Potency, µM (doses to about 46.1 µM), hits mostly cytotoxic; further: nearly all actives have a fitted effect of over 60% in size
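Luminescent ATP read-out (CellTiter-Glo, 10 min) measures survival of drug-selected KB-V1 MDR cells after 72 h, 37 degrees C compound exposure. Medium: phenol-red-free DMEM, 10% FBS. Values from fitted concentration-response curves.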
MCF10A rerep: induces DNA re-replication in MCF 10a normal breast cells | Potency, µM (top dose mostly 46.1 µM), actives largely listed as activators | actives 2.9% (n = 350,000) | MCF 10A DNA re-replication, Hoechst nuclear intensity, 48 h | AID 624296; further: nearly all actives have a fitted effect of over 50% in size
KB-3-1 tox: kills parental KB-3-1 adenocarcinoma cells; Potency, µM (highest dose often 46.1 µM), hits mostly cytotoxic; KB-3-1 viability, CellTiter-Glo ATP luminescence, 72 h; actives 1.4% (n = 400,000); further: nearly all actives have a fitted effect of over 60% in size
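Here the drug-naive KB-3-1 line serves as comparator for MDR sub-line selectivity; cells received compound titrations, 72 h at 37 °C, then CellTiter-Glo readout.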
Numbers stand for hits; – = inactive; ? = inconclusive; · = no result given; ! = not confirmed by another sample; [ ] = another dose, or the depositor's remark. In the library only some 7.9% were active in any assay of this set; here they are far more common. The call rests on the fitted dose curve; in most records, active means well fitted curve in the direction sought with a large enough effect; inconclusive means small, poorly fitted or top-dose-only effect, or another doubt; inactive means no such curve, though single readings can be large; an effect the other way counts as inactive or inconclusive.

SMILES | HT1080-NT tox | HT1080 IDH1KD tx | SW480 rerep | KB-V1 cytotox | MCF10A rerep | KB-3-1 tox
COc1ccc(NC(=O)N(C)[C@H]2C[C@H]3c4[nH]c5ccc(-c6cccc(C)c6)cc5c4CCN3C[C@H]2[C@H](C)O)cc1 | 23µM | ? | · | ? | · | ?
O=C(Nc1cccc(S(=O)(=O)N2CCCCC2)c1)c1ccc(S(=O)(=O)C(F)F)cc1 | – | – | – | 7.3µM | – | ?
O=S(=O)(c1ccccc1)c1nc(-c2ccccc2Cl)oc1NCCCN1CCOCC1 | – | – | ? | – | ? | –
COc1ccc(C(=O)N2CCCC(c3cc(C(=O)NCc4ccc(F)cc4)no3)C2)cc1 (stereo not given) | – | – | · | – | · | ?
Cc1cccc(-c2n[nH]c(=S)n2C)c1 | – | – | – | 21µM | – | ?
CCOc1ccc2c(c1)-c1c(ssc1=S)C(C)(C)N2C(=O)c1ccco1 | 4.6µM | 5.2µM | 16µM | ? | 4.1µM | ?
COc1ccc(/C=C2\C(=O)c3ccccc3OC2c2ccccc2)cc1 (stereo not given) | ? | ? | ? | 7.31µM | 10.3µM | ?
C/C(=N\NC(=O)c1ccc(CN(C)S(=O)(=O)c2ccc(C)cc2)cc1)c1ccc(OC(F)F)cc1 | – | – | – | 2.6µM | ? | 10µM
CCN1CCCC1CNCC(O)COc1ccc(C(C)(C)C)cc1C (stereo not given) | – | ? | ? | – | 9.2µM | –
COc1cc(NC(=O)c2cc(-c3ccccc3Cl)on2)cc(OC)c1OC | ? | ? | ? | ? | 21µM | 6.5µM
CCOC(=O)c1ccc(NC(=O)Nc2ccc(Cl)cn2)cc1 | – | – | – | – | – | –
Cc1oc(-c2ccccc2F)nc1CN1CCC(C(=O)NC2CCCc3ccccc32)CC1 (stereo not given) | – | – | – | 8.2µM | – | –
CCN(CC)c1cc(C)c2cc(NC(=O)c3ccc(F)cc3Cl)ccc2n1 | · | · | · | – | · | ?
O=C(/C=C/c1cccnc1)c1cc(F)ccc1O | – | – | – | – | – | –
COc1cc(C(=O)Nc2ccc(S(=O)(=O)NC(C)(C)C)cc2)cc(OC)c1OC | – | – | – | – | ? | –
COc1cc(C(=O)NC(=S)Nc2ccc3ccccc3c2)cc(OC)c1OC | ? | ? | · | – | · | –
Cc1ccc(SCc2cc(=O)[nH]c(Nc3nc(C)c4ccccc4n3)n2)cc1 | – | – | – | 9.2µM | – | –
COc1ccccc1-n1cc(-c2ccc(C)cc2)[nH]c1=S | 10µM | ? | ? | 23µM | 18µM | ?
COc1c2c(c(OC)c3c1c(=O)c1ccccc1n3C)OCO2 | – | – | ? | ? | – | –
CCCCn1c(CCl)nc2cc(S(=O)(=O)N3CCOCC3)ccc21 | – | ? | 13µM | ? | ? | ?
O=C(CN(C(=O)C1COc2ccccc2O1)c1ccccc1)NCC1CCCO1 (stereo not given) | – | ? | – | ? | ? | –
CCOC(=O)N1CCN(C(=O)c2cccc(S(=O)(=O)Nc3ccccc3Cl)c2)CC1 | – | – | – | 18.4µM | – | –
Cc1cc(C)c2cc(CN(CC3CCCO3)S(=O)(=O)c3ccc4c(c3)OCCO4)c(=O)[nH]c2c1 (stereo not given) | – | – | – | 16µM | – | –
CCCCn1c(=NC(C)=O)c(C#N)cc2c(=O)n3cccc(C)c3nc21 | – | – | 21µM | – | 12µM | ?
O=C(CCN1CCC(c2ccccc2)C1)c1ccc2c(c1)OCCO2 (stereo not given) | 4.6µM | 18µM | ? | – | 13µM | –
SMILES | HT1080-NT tox | HT1080 IDH1KD tx | SW480 rerep | KB-V1 cytotox | MCF10A rerep | KB-3-1 tox
O=C(Nc1ccsc1C(=O)NC1CCCCC1)c1ccccc1 | – | – | – | 4.61µM | – | –
CCOc1cc(/C=C2/C(=N)N3C=CSC3=NC2=O)ccc1OCCCOc1ccccc1C | ? | ? | ? | – | 3.26µM | –
CCOC(=O)[C@]12CCCC=C1N(Cc1ccco1)C(=O)[C@H](CC(=O)NCCCCc1ccccc1)C2 | – | ? | · | 15µM | · | ?
COc1cccc(-c2cc(C(F)(F)F)n3ncc(C(=O)O)c3n2)c1 | – | – | – | – | – | –
COc1ccc(S(=O)(=O)N2CCCCC2c2cc(C(=O)Nc3ccc(OC)cc3C)no2)cc1 (stereo not given) | – | – | · | – | · | 18.4µM
CCOC(=O)N1CCN(Cc2nc(-c3ccc(OC)cc3)no2)CC1 | – | – | – | 8.2µM | – | –
CCOc1ccc(S(=O)(=O)N(C)C)cc1-c1nc2c(C(C)(C)C)nn(C)c2c(=O)[nH]1 | – | ? | – | ? | ? | –
Cc1sc2ncnc(NC3CCN(Cc4ccccc4)CC3)c2c1C | ? | ? | – | 1.6µM | – | ?
COCCCNC(=S)Nc1cc2oc3ccccc3c2cc1OC | 2.31µM | 11.6µM | 11.6µM | ? | 9.2µM | ?
COc1ccc(NC(=O)c2sc3nc(N4CCOCC4)c4c(c3c2N)CCCC4)cc1 | – | – | · | – | · | –
Cc1cc(C)c(NC(=O)C2CCCN(C(=O)c3cnn(-c4ccccc4)c3-n3cccc3)C2)c(C)c1 (stereo not given) | · | · | · | – | · | ?
CC(=O)Nc1ccc(NC(=O)c2nc(S(=O)(=O)Cc3ccccc3)ncc2Cl)cc1 | – | – | – | – | ? | –
CCOC(=O)[C@]12CCCC=C1N(Cc1ccco1)C(=O)[C@H](CC(=O)NCC13CC4CC(CC(C4)C1)C3)C2 | ? | ? | · | ? | · | –
O=C(NCC(=O)N1CCCCCCC1)c1cccc([N+](=O)[O-])c1 | – | – | – | 20.6µM | – | –
Cc1csc(CNc2ncnc3ccc(-c4ccc5c(c4)OCCO5)cc23)c1 | · | · | – | – | ? | ?
CCN1C(Br)=CCc2ccccc21 | · | · | · | ? | · | –
COCCNC(=O)C1(C)CCCN(Cc2cc(-c3ccccc3)nn2C)C1 (stereo not given) | – | – | · | – | · | –
COc1ccc(NC(=O)c2sc3nc(N4CCCC4)c4c(c3c2N)CC(C)(C)OC4)c(OC)c1 | – | – | 2.9µM | – | ? | –
CCOC(=O)C1C(=O)OC(C)(C)C1C(C)C(=O)c1ccc(C)cc1C (stereo not given) | – | – | – | – | – | –
COc1ccccc1N1CCN(C(=O)c2oc3ccccc3c2NC(=O)C(C)Oc2ccccc2)CC1 (stereo not given) | · | · | · | – | · | ?
CC(C)c1ccc(-c2cc(C(=O)N3N=C(C(F)F)CC3(O)C(F)F)c3ccccc3n2)cc1 (stereo not given) | ? | ? | ? | ? | 4.5µM | ?
Cc1cc(C)c(C#N)c(SCc2cn3c(C)cccc3n2)n1 | – | – | · | 18µM | – | –
CCOc1ccc(NC(=O)Cn2c(=O)n(CCC(=O)NCCc3ccccc3)c(=O)c3ccccc32)cc1 | · | · | · | – | · | –
O=C(NCCc1ccccc1)C1CCN(c2nc3ccccc3o2)CC1 | – | – | – | – | – | –
CCc1ccccc1N(C)C(=O)Cn1cnc2sc(C)c(S(=O)(=O)N3CCC(C)CC3)c2c1=O | · | · | · | – | · | –
COc1ccc(OC)c(NC(=O)C2(C)CCN2CCc2ccccc2)c1 (stereo not given) | ? | ? | · | – | · | –
C=CCOc1ccc(C(=O)Nc2ccccc2C(=O)NCc2cccnc2)cc1 | 20.6µM | 23.1µM | ? | 3.66µM | ? | 5.17µM
